{"source": "PubChem BioAssay AID651640", "about": "(Broad Institute, 2012)", "note": "Among all 350,000 compounds or so, about 6,000 (1.7%) were called active. Not shown: some 5% with an inconclusive outcome. The sample as a whole holds a higher share of actives than the screen did. Unmarked numbers belong to inactive results. Rule as the data show it: active = CPE inhibition above about 20% (passing the limit was not always enough); inconclusive = no clear call, values can overlap the other calls; tested in BHK-21 cells.", "data": [{"assay": "protection of cells from dengue 2 killing – plate reader, single concentration, primary screen (AID 651640);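 also: 0% = median of neutral control wells and 100% = median of positive control wells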", "details": "DENV2-infected cells, cytopathic effect rescue, at 9.99 µM, stronger effect = higher value", "values": [{"compound": "CNC(=O)C[C@H]1CC[C@H]2[C@@H](COc3ccc(NS(=O)(=O)c4ccc(F)cc4)cc3C(=O)N2C)O1", "CPE inhibition": "-4.93%"}, {"compound": "CN1c2ccc(-c3cccc(F)c3)cc2[C@@H]2[C@@H](CCN2C(=O)Nc2ccccc2F)[C@@H]1CO", "CPE inhibition": "-9.74%"}, {"compound": "CN(C)C(=O)c1ccc(-c2ccc([C@@H]3[C@@H](CO)N4CCCCN(Cc5cncnc5)C[C@@H]34)cc2)cc1", "CPE inhibition": "5.96%"}, {"compound": "Cc1noc(C)c1NC(=O)Nc1ccc2c(c1)C(=O)N([C@H](C)CO)C[C@@H](C)[C@@H](CN(C)Cc1ccncc1)OCCCC[C@H](C)O2", "CPE inhibition": "1.93%"}, {"compound": "O=C([C@@H]1[C@@H](CO)[C@@H]2Cn3c(ccc(C4=CCCCC4)c3=O)[C@H]1N2Cc1nccs1)N1CCCCC1", "CPE inhibition": "-3.86%"}, {"compound": "C[C@@H]1CN([C@H](C)CO)C(=O)c2cc(C#CCC3CCCC3)cnc2O[C@H]1CN(C)Cc1ccccn1", "CPE inhibition": "15.8%"}, {"compound": "C[C@H](CO)N1C[C@H](C)[C@@H](CN(C)C(=O)Nc2cccc3ccccc23)Oc2c(NS(=O)(=O)c3ccccc3)cccc2C1=O", "CPE inhibition": "74.2% (active)"}, {"compound": "O=C(O)C[C@@H]1CC[C@H](NC(=O)CCN2CCCCC2)[C@H](CO)O1", "CPE inhibition": "20.1% (active)"}, {"compound": "O=C(c1ccccc1F)N1C[C@@H]2[C@H](c3ccccc31)[C@H](CO)N2C(=O)C1CCCC1", "CPE inhibition": "-9.77%"}, {"compound": "COCC(=O)N1[C@H](CO)[C@H](c2ccccc2C2=CCCCC2)[C@@H]1C#N", "CPE inhibition": "5.95%"}, {"compound": "CO[C@@H]1CN(C)C(=O)c2ccc(NC(=O)Nc3ccccc3)cc2OC[C@H](C)N(C(=O)CC2CC2)C[C@@H]1C", "CPE inhibition": "-5.7%"}, {"compound": "Cc1ccccc1-c1ccc([C@@H]2[C@@H](CO)N3CCCCN(C(=O)Nc4cccc(F)c4)C[C@H]23)cc1", "CPE inhibition": "-1.69%"}, {"compound": "CC(C)NC(=O)N[C@H]1CC[C@H](CC(=O)NC2Cc3ccccc3C2)O[C@H]1CO", "CPE inhibition": "-2.08%"}, {"compound": "CO[C@@H]1CN(C)C(=O)c2cc(NC(C)=O)ccc2OC[C@@H](C)N(C(=O)NC2CCCCC2)C[C@H]1C", "CPE inhibition": "-11%"}, {"compound": "Cc1cnc(CN(C)C(=O)CC2C(=O)NCCN2Cc2cccc(F)c2F)[nH]1", "note": "(stereo not given)", "CPE inhibition": "20.8% (active)"}, {"compound": "COc1ccc(NC(=O)Nc2ccc3c(c2)C(=O)N([C@@H](C)CO)C[C@H](C)[C@H](CN(C)S(=O)(=O)c2ccccc2)OCCCC[C@@H](C)O3)cc1", "CPE inhibition": "0.841%"}, {"compound": "CO[C@H]1CN(C)C(=O)c2ccc(NC(=O)C3CC3)cc2OC[C@H](C)N(C(=O)CN2CCOCC2)C[C@@H]1C", "CPE inhibition": "-2.69%"}, {"compound": "CC(=O)N(C)C[C@H]1Oc2ncc(C#CC3(O)CCCC3)cc2C(=O)N([C@@H](C)CO)C[C@@H]1C", "CPE inhibition": "-10.8%"}, {"compound": "COc1ccc(NC(=O)N(C)C[C@H]2OCCCC[C@@H](C)Oc3ccc(NC(=O)c4ccncc4)cc3C(=O)N([C@@H](C)CO)C[C@H]2C)cc1", "CPE inhibition": "4.05%"}, {"compound": "COCC(=O)N1CCCCN2[C@H](CO)[C@@H](c3ccc(-c4ccc(OC)cc4)cc3)[C@@H]2C1", "CPE inhibition": "-7.09%"}]}]}
